The whole screen tested about 220,000 compounds, of which about 530 (0.24%) were called active. Shown is part of a subset that was picked to be rich in actives. Potency and affinity values are given separately. A number with no mark means an inactive call. No stated cut-off is given here; in the data, active means inhibition above about 13%; inconclusive means no clear call, values can overlap the other calls; inactive means below that.

The target of this assay is Bifunctional protein GlmU (Mycobacterium tuberculosis (strain ATCC 25618 / H37Rv)) (UniProt P9WMN3). Nature of the assay: inhibition of mycobacterial GlmU enzyme – biochemical, glucosamine-1-phosphate acetyltransferase (AID 1376).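 Further: 0% = complete reaction with vehicle and 100% = reaction without substrate.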 The settings on record: M. tuberculosis GlmU acetyltransferase enzyme assay; active compounds read high;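 tested at 30 µM in the primary screen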.
Chain of Bifunctional protein GlmU (Mycobacterium tuberculosis (strain ATCC 25618 / H37Rv)) (P9WMN3 whole entry, looked up): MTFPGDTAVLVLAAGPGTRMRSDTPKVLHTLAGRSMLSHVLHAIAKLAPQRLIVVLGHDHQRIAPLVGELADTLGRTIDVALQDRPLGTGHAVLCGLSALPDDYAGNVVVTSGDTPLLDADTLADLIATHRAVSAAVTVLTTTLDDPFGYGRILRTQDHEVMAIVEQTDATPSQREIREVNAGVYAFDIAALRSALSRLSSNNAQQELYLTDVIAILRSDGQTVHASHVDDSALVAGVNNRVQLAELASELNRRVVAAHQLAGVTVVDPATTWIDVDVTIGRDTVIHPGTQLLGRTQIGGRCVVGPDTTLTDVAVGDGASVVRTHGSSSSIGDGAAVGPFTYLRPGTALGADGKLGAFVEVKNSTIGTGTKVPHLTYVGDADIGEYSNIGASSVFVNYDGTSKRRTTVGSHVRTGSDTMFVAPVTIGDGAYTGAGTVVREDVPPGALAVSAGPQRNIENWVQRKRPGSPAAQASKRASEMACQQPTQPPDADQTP
As usually defined, the inhibition is the change of the read-out against control, counted positive when it falls. As for `CC(C)Oc1ccc(C2CNC(=O)C2)cc1` (stereo not given), the inhibition is 5.76%. The figure for `Cc1cccc(N2CCN(C(=O)N3CCCCC3)CC2)c1C` is 4.08%; for `O=[N+]([O-])c1cc(S(=O)(=O)N2CCCC2)ccc1N/N=C/c1cccnc1` it is -1.08%.

Consider `CCOc1ccc(C2CC(c3ccc(F)cc3)Nc3nc(N)nn32)cc1` (stereo not given), for which the inhibition is 2.32%. As for `Cc1ccc(S(=O)(=O)N2CCN(c3ccccn3)CC2)cc1`, the figure is 3.12%. The figure for `COc1ccc(C(=O)N2CCOCC2)cc1Br` is -2.45%; for `CCCOC(=O)CSc1nc(N)c(C#N)c(-c2ccco2)c1C#N` it is 2.41%; for `CC(O)CCC(=O)NNC(=S)Nc1ccccc1` (stereo not given) it is 2.51%. Turning to `COc1ccc(N2CCN(c3ccc(N)cc3C#N)CC2)cc1`, the inhibition is -1.62%. As for `Cc1sc2ncnc(OCC(=O)N3CCN(S(=O)(=O)c4ccccc4)CC3)c2c1C`, the figure is -1.45%; as for `CCOc1ccc(-n2c(C)nnc2SCC(=O)N(CC)CC)cc1`, -6.69%.

In the case of `O=S(=O)(NCc1ccccc1)c1ccc(F)cc1Br`, the inhibition was 6.02%. As to `Cc1ccc(-c2ccccc2)n1-c1cccc(C(=O)O)c1`, the inhibition was 5.34%. In the case of `CCOc1nc2c(c(=O)n(C)c(=O)n2C)n1Cc1ccccc1Cl`, the inhibition is 1.39%. `Cc1nn(Cc2ccccc2)c(=O)n1N(C)c1ncc(C(F)(F)F)cc1Cl`: the inhibition is -3.42%. The figure for `CC1=NN(c2ccccc2)C(=O)/C1=C/c1c(O)n(-c2ccc(F)cc2)[nH]c1=O` is 7.97%; for `Cc1cc(C)cc(NC(=O)C2CCCC2)c1` it is 9.85%; for `Cc1noc(NS(=O)(=O)c2ccc(N/C=C\C(=O)c3ccccc3)cc2)c1C` it is 1.37%. Take `Cc1ccc2c(c1)C1C=CCC1C(C(=O)O)N2` (stereo not given): the inhibition was 28% (active). As for `Nc1nonc1C(=O)N/N=C/c1ccc(-c2cccc([N+](=O)[O-])c2)o1`, the figure is 1.58%. As for `Oc1cccc(/C=N/NC(=S)Nc2cccnc2)c1O`, the figure is 5.05%; as for `O=C(Nc1ccc(Cl)cc1)c1ccc2nsnc2c1`, 4.02%. Consider `C=CCOc1ccc(Br)cc1/C=C1/SC(=Nc2ccc(C(=O)O)cc2)NC1=O`, for which the inhibition was 15.9% (active). For the molecule `CS(=O)(=O)N(CC(=O)Nc1c(F)cccc1F)c1cccc([N+](=O)[O-])c1`, the inhibition was 1.32%. Consider `Cc1cc(C(=O)O)c(CSCc2cc(C(=O)O)oc2C)o1`, for which the inhibition was 2.24%. The figure for `COc1cc(-c2cn[nH]c2N)cc(OC)c1OC` is 6.07%; for `CCc1nc(N2CCN(S(C)(=O)=O)CC2)c2c3c(sc2n1)CCCC3` it is -2.08%. As for `CC1=NN(c2ccccc2)C(=O)/C1=C/c1c(O)n(-c2ccc(F)c(Cl)c2)[nH]c1=O`, the figure is 13.6% (active); as for `CCOC(=O)C1=C(N)OC2=C(C(=O)CCC2)C12C(=O)N(C)c1ccccc12` (stereo not given), 2.06%; as for `O=C(/C=C/c1ccc2ccccc2n1)N1CCN(S(=O)(=O)c2ccccc2F)CC1`, -1.23%. As for `Cc1ccc(C2C(C(=O)c3cccs3)=C(O)C(=O)N2c2nnc(C)s2)cc1` (stereo not given), the figure is 2.85%; as for `Cc1csc(SCC(=O)N(C)CC(=O)Nc2ccc(F)cc2)n1`, -5.2%; as for `CCC(C)(C(=O)NC1CCCC1)N(C)C(=O)c1ccccn1` (stereo not given), -5.14%. On to `O/C(=C\Sc1nnc(Cc2ccccc2)o1)c1ccc(Br)cc1`, for which the inhibition was 9.57%. Consider `COc1ccc2ccccc2c1C1CC(=O)N2CN(C)CSC2=C1C#N` (stereo not given), for which the inhibition was 13.8% (active). The figure for `c1cnc2ccc(C(c3nnnn3C3CCCCC3)N3CCN4CCCC4C3)cc2c1` (stereo not given) is -1.69%; for `Cc1ccc(O)c(CC(C)C)n1` it is 6.41%; for `CC1=NN(c2ccc(C(=O)OC(C)C)cc2)C(=O)/C1=C\C=C\c1ccco1` it is 1.04%. As for `COc1cc(N=c2ssnc2Cl)cc(OC)c1OC`, the figure is 14.1% (active). As for `O=c1c2c([nH]c3ccccc13)CCCCC2`, the figure is 5.9%; as for `N#CCCN(Cc1cccnc1)C(=S)NC(=O)C1CC1`, -4.01%. Turning to `COc1cc([N+](=O)[O-])ccc1NC(=O)Cc1ccc(F)cc1`, the inhibition was 4.76%. With `Nn1c(Cc2ccc(F)cc2)n[nH]c1=S`, the inhibition was -2.75%. As for `CCc1cc2c(SCC(=O)O)ncnc2s1`, the figure is -4.14%. As for `CNS(=O)(=O)c1c(C)cc(C)c(N(C)S(=O)(=O)c2ccccc2)c1C`, the figure is 4.09%.

As for `CCc1nnc(NC(=O)c2cccc(S(=O)(=O)N3CC(c4ccccc4)CC3=O)c2)s1` (stereo not given), the inhibition is 5.84%. As for `Clc1nssc1=Nc1ccc(Br)cc1`, the figure is 18%. The figure for `O=c1/c(=C/c2ccccn2)sc2nc3ccccc3n12` is 3.31%. The figure for `O=C(O)c1cc2sccc2s1` is 1.23%. As to `COC(=O)c1cc(OC)cc(O)c1C(=O)c1c(O)cc(C)cc1O`, the inhibition was 1.11%. Turning to `CCn1c(SCC(=O)N2CCc3ccccc32)nnc1-c1c[nH]c2ccccc12`, the inhibition is 6.94%. As for `Cc1ccc(-c2nnc(CSc3nnc(COc4ccccc4)n3-c3ccc(C)cc3)o2)cc1`, the figure is 2.51%.

As to `CCOc1ccc(N2C(=O)c3cccnc3C2Nc2ccc(C)c(C)c2)cc1` (stereo not given), the inhibition was -5.6%.

Take `Cc1[nH]c(=O)[nH]c(=O)c1/C=N/NC(=O)[C@H](C)NC(=O)OC(C)(C)C`: the inhibition was 12.9% (active). Take `COC(=O)c1c(C)n(-c2ccc(C)cc2)c2ccc(O)cc12`: the inhibition was -3.11%.

Consider `CCC(=O)NC1=C(NC(C)c2ccccc2)C(=O)c2ccccc2C1=O` (stereo not given), for which the inhibition was 4.92%. On to `COc1ccc(C(c2c(O)c3ccccc3oc2=O)c2c(C)n(C)n(-c3ccccc3)c2=O)cc1` (stereo not given), for which the inhibition is 1.51%. The figure for `COc1ccc(NC2(C#N)CCCCC2)cc1` is -1.99%; for `O=C(/C=C/NNC(=O)c1cccc(Br)c1)c1cccc(Br)c1` it is 12.9% (active); for `COc1cc(/C=N/N=C2/C(=O)Nc3ccccc32)ccc1O` it is 1.01%. As for `CC1CCN(C(=O)CCCOc2ccc(Cl)cc2)CC1`, the figure is -3.73%. In the case of `O=C1CCC(=O)N1CNc1ccc(Oc2ccccc2)cc1`, the inhibition is 4.2%. In the case of `COc1ccc(C2CC(c3ccc(F)cc3)Nc3nc(N)nn32)cc1` (stereo not given), the inhibition was 20% (active). As for `COc1ccc(C2C(C(C)=O)=C(O)C(=O)N2c2nccs2)c(OC)c1` (stereo not given), the figure is 0.3%; as for `FC(F)(F)c1ccccc1NC(=S)N/N=C1\CC2CC=CC12` (stereo not given), -4.32%; as for `Cn1cccc1/C=C1/C(=O)NC(=O)N(Cc2ccccc2)C1=O`, -0.82%. For the molecule `COC(=O)c1ccccc1NC(=O)CSc1nnc(-c2cccnc2)n1C`, the inhibition is 3.07%. The figure for `CC(C1CC2CCC1C2)n1c(-c2ccco2)n[nH]c1=S` (stereo not given) is -2.34%. On to `Cc1ccccc1Nc1nc(N)nc(COC(=O)c2cccn2C)n1`, for which the inhibition is 2.68%. In the case of `N#CC(c1nc2ccccc2nc1OCCO)S(=O)(=O)c1ccccc1` (stereo not given), the inhibition was 12.9% (active). `CC(C)(CN=C1NS(=O)(=O)c2ccccc21)CNC(=O)CN1C(=O)c2ccccc2C1=O`: the inhibition was 0.96%. In the case of `Cc1c(Br)c(=O)oc2c(C)c(O)ccc12`, the inhibition was -1.97%.

With `CCOC(=O)C1CCN(c2nc(C)cc(C)c2C#N)CC1`, the inhibition was -1.41%. On to `Cc1cc(NC(=O)c2cc(-c3ccc(C)s3)nc3ccccc23)no1`, for which the inhibition was 2.43%. As for `COCCNC(=O)C1c2ccccc2C(=O)N(CCOC)C1c1ccc(F)cc1` (stereo not given), the figure is 1.96%; as for `COc1c(C)cc(S(=O)(=O)NC2CC(C)(C)NC(C)(C)C2)c(C)c1C`, -0.79%. As for `COc1cc(C(=O)N2CCCC(c3nc(-c4cccs4)no3)C2)cc(OC)c1OC` (stereo not given), the inhibition was 2.49%. In the case of `COC(=O)C1(CO)NC(c2cccs2)C2C(=O)N(c3ccccc3)C(=O)C21` (stereo not given), the inhibition is -2.08%. As for `Cn1c(=N)n(CC(=O)c2ccccc2)c2ccccc21`, the figure is 3.23%; as for `Cc1cc(C)c(OCCN2C(=O)NC(C)(C)C2=O)c(Cl)c1`, 14.1% (active). Turning to `CN1CCN(C(=S)Nc2ccccc2Cl)CC1`, the inhibition was 7.2%. As for `COC(C[C@@H]1O[C@@H]1C(=O)[C@@H](C)OCc1ccccc1)OC`, the figure is 14.7% (active).

Consider `CCOc1cc(/C=N/N=C2/NC(=O)C(CC(=O)O)S2)ccc1OCc1ccc(Cl)cc1` (stereo not given), for which the inhibition was 0.64%.

As for `O=C1Nc2ccccc2/C1=N\N=C\c1ccc(O)c(O)c1`, the inhibition was 15% (active).

For `CS(=O)(=O)c1nsc2nc(=O)c(/C=C3\C=Nc4ccccc43)c(N)n12`, the inhibition was 9.05%. The figure for `C=CCn1c(Sc2ncc([N+](=O)[O-])s2)n[nH]c1=O` is 7.87%. As for `CCCNc1nc(C)nc2c1cnn2CCc1ccccc1`, the figure is 1.42%; as for `CSc1nc(Cl)cc(N2CCOCC2)n1`, 3.3%; as for `O=C(CCc1nc2ccccc2c(=O)[nH]1)OCc1ccc(Cl)cc1Cl`, -1.63%. As for `O=C1c2ccccc2CC1(Cc1ccccc1)Cc1ccccc1`, the figure is -4.43%. In the case of `O=C(O)c1cccc2c1NC(c1cccc([N+](=O)[O-])c1)C1CC(Sc3ccccc3[N+](=O)[O-])C(Cl)C21` (stereo not given), the inhibition was 7.9%. As for `CC12CCC(C(=O)NC(c3ccccc3)c3ccccc3)(OC1=O)C2(C)C` (stereo not given), the figure is 13.4% (active); as for `COc1cccc(N2[C@@H](CC(=O)O)c3cc(C(F)(F)F)ccc3S2(=O)=O)c1`, 7.93%; as for `COc1ccc(-c2ccc(-c3noc(-c4ccccc4)n3)c(OC)n2)cc1`, 6.47%. As for `Cc1ccccc1NC(=O)Cn1nc(-c2ccccc2)nc1-c1ccccc1`, the figure is 1.21%.

The values above are taken from PubChem BioAssay AID1376 (SRMLSC, 2008).
